This is an account of results in PubChem BioAssay (NCI).

Each structure is given as a SMILES string. The panel holds about 83,000 compounds, 20% with a hit somewhere; the sample as a whole holds those more often.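 Single-concentration screen, 48 h exposure, 96-well plates. Endpoint: percent growth. Below 10 = active.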 Unmarked numbers belong to inactive results. Activity calls are given as the source filed them.

Common to all, as to experiment: NCI-60 one-dose screen, 48 h (100 = growth as untreated, 0 = no growth, -100 = all killed)
Holding throughout (conditions): 10 µM

In experiment [1] the test system is SN12C renal.
The subject of experiment [2] is TK-10 renal.
Experiment [3] relates to ACHN renal.
The subject of experiment [4] is CAKI-1 renal.
The test system of experiment [5] is A498 renal.
For experiment [6], the system named is CCRF-CEM leukemia.
The test system of experiment [7] is MOLT-4 leukemia.
For experiment [8], the system named is SR leukemia.
Experiment [9] relates to RPMI-8226 leukemia.
Experiment [10] has as its system OVCAR-8 ovarian.
Experiment [11] relates to OVCAR-5 ovarian.
Experiment [12] relates to OVCAR-4 ovarian.
For experiment [13], the system named is SK-OV-3 ovarian.
Experiment [14] has as its system OVCAR-3 ovarian.
Experiment [15] deals with HS 578T breast.
Experiment [16] relates to NCI/ADR-RES ovarian.
The test system of experiment [17] is EKVX NSCLC.
For experiment [18], the system named is UO-31 renal.
Experiment [19] deals with IGROV1 ovarian.

On to `COc1ccc(C2CC(c3cccs3)=NN2c2ccc(S(N)(=O)=O)cc2)cc1` (configuration not stated), for which the growth in experiment [1] was 91.3%; in experiment [2], 108%; in [3] it was 90.2%; in experiment [4], 88.9%; in experiment [5], 78.5%; in experiment [6], 76.3%. Further, the growth is 71.3% in experiment [7]; 83% in experiment [8]; 61.2% in [9]; 84.4% in [10]; 95.4% in experiment [11]; 107% in experiment [12]. In addition, the growth in [13] is 88.5%; in experiment [14] it was 92.5%; in experiment [15], 97.4%; in experiment [16], 77.4%.

On to `C[C@@H](O)[C@H]1C(=O)N2C(C(=O)O)=C(SCCN=CN)C[C@H]12`, for which the growth in experiment [17] is 7.62% (active); in experiment [1], 2.27% (active); in experiment [18], -50.4% (active); in [2] it was -0.459% (active); in [3], -30.6% (active); in experiment [4], -28.2% (active). Moreover, the growth in experiment [5] is -36.4% (active); in [6] it was 4.2% (active); in experiment [7] it was -13.9% (active); in experiment [8], -5.48% (active); in experiment [9] it was -3.62% (active); in experiment [10] it was -10.1% (active). The growth was 3.52% (active) in experiment [11]; 2.23% (active) in [13]; -5.16% (active) in experiment [19]; -15% (active) in [14]; 24.3% in experiment [15].

`CCN1CC(CCN2CCOCC2)C(C(c2ccccc2)c2ccccc2)C1=O` (configuration not stated): the growth in experiment [17] is 97.8%; in experiment [1], 98.4%; in experiment [18], 85.5%; in experiment [2], 114%; in experiment [3] it was 107%; in [4], 91.5%. The growth was 79.5% in experiment [5]; 96.4% in experiment [6]; 100% in experiment [7]; 113% in [9]; 99.9% in experiment [10]; 110% in [11]. In addition, the growth in experiment [12] was 113%; in [13], 115%; in experiment [19] it was 127%; in [14] it was 112%; in experiment [15] it was 104%; in experiment [16], 98.8%.

`Cc1ccccc1N1C(=O)c2cc(S(N)(=O)=O)c(Cl)cc2NC1C` (configuration not stated): the growth was 111% in experiment [17]; 108% in [1]; 82.8% in experiment [18]; 104% in [2]; 108% in experiment [3]; 103% in experiment [4]. Moreover, the growth was 108% in experiment [5]; 103% in experiment [6]; 84.9% in experiment [7]; 87.1% in experiment [8]; 106% in experiment [9]; 108% in [11]. In addition, the growth in [12] is 111%; in experiment [13] it was 128%; in experiment [19] it was 111%; in [14], 109%; in experiment [16], 103%.

Regarding `CCC1NC(=O)c2cc(S(N)(=O)=O)c(Cl)cc2N1` (configuration not stated), the growth is 109% in experiment [17]; 94% in [1]; 98.8% in [18]; 106% in experiment [2]; 108% in experiment [3]; 104% in experiment [4]. Moreover, the growth is 110% in [5]; 97.7% in [6]; 113% in experiment [7]; 103% in experiment [8]; 109% in [9]; 100% in [10]. The growth in [11] is 105%; in experiment [12], 130%; in [13] it was 118%; in experiment [19] it was 120%; in experiment [14] it was 126%; in experiment [15], 112%. In [16], the growth was 108%.

With `CNC(=O)c1c(I)c(NC(C)=O)c(I)c(C(=O)O)c1I`, the growth in [17] was 126%; in [1], 95.6%; in [18] it was 88.6%; in experiment [2], 114%; in experiment [3], 102%; in experiment [4] it was 115%. For the same molecule, the growth is 99.3% in experiment [5]; 104% in [6]; 110% in experiment [7]; 104% in experiment [8]; 110% in experiment [9]; 103% in experiment [10]. Also, the growth in [11] was 113%; in experiment [12] it was 111%; in [13], 104%; in experiment [19], 115%; in experiment [14], 111%; in [16], 103%.

In the case of `COc1ccc(Cc2cnc(N)nc2N)cc1OC`, the growth in experiment [17] was 115%; in [1], 96.1%; in experiment [18], 78%; in [2], 110%; in [3] it was 96.5%; in [4], 89.1%. In addition, the growth was 73.4% in experiment [5]; 102% in experiment [6]; 104% in experiment [7]; 98.9% in [8]; 102% in [9]; 96.2% in experiment [10]. Also, the growth in experiment [11] was 100%; in experiment [12] it was 106%; in experiment [13] it was 96%; in experiment [19], 112%; in experiment [14] it was 106%; in [15] it was 105%. Besides, the growth in experiment [16] is 99.7%.

In the case of `C#C[C@]1(O)CCC2C3CCc4cc(OC5CCCC5)ccc4C3CC[C@@]21C` (some centres not stated), the growth is 86.3% in [17]; 70.9% in [1]; 72.5% in experiment [18]; 86.9% in experiment [2]; 73.3% in experiment [3]; 42% in experiment [4]. Also, the growth was 85.1% in experiment [5]; 85.4% in experiment [6]; 59.8% in [7]; 15.1% in experiment [8]; 80.4% in experiment [9]; 63.2% in experiment [11]. Further, the growth in experiment [12] is 92.9%; in [13] it was 100%; in experiment [19], 101%; in [14] it was 96.4%; in experiment [16], 87.6%.

As for `CC(C)(C)c1ccc(S(=O)(=O)N[C@H]2CC[C@H]3[C@@H]4CCc5cc(OS(=O)(=O)O)ccc5[C@H]4CC[C@]23C)cc1`, the growth in experiment [1] was 27.4%; in [18], 17%; in experiment [3], 33.4%; in [4], 41.5%; in experiment [5], 28.1%; in experiment [7], 15.2%. Moreover, the growth is 20.7% in experiment [8]; 34.1% in experiment [9]; 52.1% in experiment [10]; 87.3% in experiment [11]; 53.4% in experiment [12]; 82.1% in experiment [13]. Further, the growth in experiment [19] was 41.4%; in [14], 34.1%; in experiment [15], 66.5%; in experiment [16], 47.3%.
